# Experimental data published in PubChem BioAssay (NCI).
# Compounds without any hit were thinned out: in the full panel of roughly 83,000, 20% have a hit.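 Step 1: grow cells in 96-well plates. Step 2: add test compound at a single concentration. Step 3: incubate 48 h. Step 4: record percent growth.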 A number with no mark means an inactive call. The source made the active and inactive calls. The calls were made as follows: active = growth percent below 10; inactive = the rest.
# How the values were obtained:
# Assay in all cases: NCI-60 one-dose screen, 48 h (100 = growth as untreated, 0 = no growth, -100 = all killed)
# Settings in all cases: 10 µM unless noted
# SK-MEL-2 melanoma = test system: SK-MEL-2 melanoma
# SN12C renal = test system: SN12C renal
# UO-31 renal = test system: UO-31 renal
# TK-10 renal = test system: TK-10 renal
# ACHN renal = test system: ACHN renal
# CAKI-1 renal = test system: CAKI-1 renal
# A498 renal = test system: A498 renal
# CCRF-CEM leukemia = test system: CCRF-CEM leukemia
# MOLT-4 leukemia = test system: MOLT-4 leukemia
# EKVX NSCLC = test system: EKVX NSCLC
SMILES,growth (SK-MEL-2 melanoma),growth (SN12C renal),growth (UO-31 renal),growth (TK-10 renal),growth (ACHN renal),growth (CAKI-1 renal),growth (A498 renal),growth (CCRF-CEM leukemia),growth (MOLT-4 leukemia),growth (EKVX NSCLC)
Cc1cc(Cl)c2c(Cl)ccc(Cl)c2n1,81.4%,113%,89.8%,112%,105%,95%,104%,98.7%,95.6%,–
Cc1c(C(=O)Nc2nc(-c3ccccc3)cs2)nnn1-c1cccc2ccccc12,48.2% [50 µM],67.9% [50 µM],49.7% [50 µM],–,58.1% [50 µM],–,58.5% [50 µM],47.2% [50 µM],30.4% [50 µM],39.3% [50 µM]
COc1ccc(C2CC(c3cc(OC)c(OC)c(OC)c3)=NN2c2ccc(S(N)(=O)=O)cc2)cc1 (configuration not stated),83.2%,73.7%,29.8%,66.4%,76.5%,67.3%,44.5%,41.3%,–,–
CCOC(=O)c1cnn(CC(O)c2ccc(F)cc2)c1NC(=O)Nc1ccccc1F (configuration not stated),111%,106%,–,103%,98.3%,83.7%,–,–,91.8%,101%
COc1cc(/C=N/NC(=O)c2cnn3c2NC(c2ccccc2)C3)ccc1OC1CCCC1 (configuration not stated),18.6%,46.1%,–,60.2%,35.6%,32.2%,–,24.3%,41.6%,44.9%
COc1cc(CNCCCN2C(=O)c3ccc4c5c(ccc(c35)C2=O)C(=O)N(CCCNCc2cc(OC)c(OC)c(OC)c2)C4=O)cc(OC)c1OC,-71.8% (active),-98.9% (active),–,-28.5% (active),–,36.9%,-11.5% (active),–,-12.6% (active),-72.9% (active)
COc1ccc(/C=C(\C#N)c2ccc(OC)cc2)cc1,54.4%,67.5%,–,76.7%,88.3%,64.7%,46.6%,55.6%,56.9%,92.2%
COc1ccccc1/C=C/C(=O)/C=C/c1ccccc1O,72.5%,-18.7% (active),-83.4% (active),-0.117% (active),-81.1% (active),-62.5% (active),108%,-44.1% (active),-26.3% (active),–
COc1ccc(S(=O)(=O)ON=C2C=C(C)C(=O)C(C)=C2)cc1,82.5%,113%,80.4%,109%,46%,61.6%,98.4%,26.9%,42%,–
CCOC(=O)c1c(Cl)c2c(n1Cc1ccc(OC)cc1)-c1oncc1CCC2,103%,57.6%,66.2%,84.8%,73.9%,56.1%,65.5%,62.2%,72.1%,–
Nc1nc(N)c(N=Nc2c(Br)cc(S(N)(=O)=O)cc2Br)c(N)n1,94.9%,103%,98%,122%,114%,99%,96.4%,88.3%,95.2%,–
CCOC(=O)c1c(Cl)c2c(n1Cc1cc(OC)cc(OC)c1)-c1oncc1CCC2,44.6%,38.9%,44.6%,55.1%,48.3%,31.3%,-13% (active),7.48% (active),30%,–
O=C(Nc1nc2ccccc2[nH]1)C(=O)Nc1nc2ccccc2[nH]1,98.8%,94.5%,69.6%,132%,93.4%,91.5%,99.1%,94.7%,103%,–
CC1(C)N=C(N)N=C(N)N1c1cccc(/C=C/C=C/c2cccc([N+](=O)[O-])c2)c1,67.2%,83.6%,81.5%,50.9%,95.6%,96.9%,65.2%,35%,45.5%,–
CC1(C)CC(=O)C2=C(C1)Nc1cc3c(cc1C2c1ccc(F)cc1)OCO3 (configuration not stated),91.3%,106%,74%,99.4%,98.6%,96.4%,82%,86.4%,83.1%,–
NS(=O)(=O)c1cc(Br)c2c(c1)S(=O)(=O)NCN2,102%,104%,96.7%,110%,111%,94.9%,115%,99.7%,87.5%,–

SMILES,growth (SK-MEL-2 melanoma),growth (SN12C renal),growth (UO-31 renal),growth (TK-10 renal),growth (ACHN renal),growth (CAKI-1 renal),growth (A498 renal),growth (CCRF-CEM leukemia),growth (MOLT-4 leukemia),growth (EKVX NSCLC)
CCCCCCCCCCCCCCNc1nc(CO)ncc1-c1ccc(C(F)(F)F)cc1,94.6%,102%,79.1%,98.9%,102%,93.8%,86.4%,93.6%,99.6%,–
Clc1ccc(Nc2ccnc(N3CCN(c4ccnc5cc(Cl)ccc45)CC3)n2)cc1,73.7%,51.4%,-8.75% (active),60.9%,41.9%,34.8%,-1.58% (active),38.4%,31.9%,–
COc1ccc(Cn2c(Br)c3c(c2-c2cc(OC)c(OC)c(OC)c2)CCc2sc(N)nc2-3)cc1,50.3%,31.9%,35.2%,46.2%,42.1%,44.7%,-15.8% (active),3.52% (active),8.47% (active),–
Cc1ccc(-c2c3c(N)c4c(nc3nc3c2c(C)nn3-c2ccccc2)CCCC4)cc1,96%,99.8%,88%,102%,97.7%,93.2%,92.2%,82.7%,92.6%,–
O=C1C2CC3C(CC2C(=O)[N]1[Sn]([c]1ccccc1)([c]1ccccc1)[c]1ccccc1)C1(Cl)C(Cl)=C(Cl)C3(Cl)C1(Cl)Cl (configuration not stated),-93.5% (active),-87.3% (active),-98.3% (active),-100% (active),-99.8% (active),-92.8% (active),-95.5% (active),-43.3% (active),-46.1% (active),–
Cn1c2c(cc(S(=O)(=O)c3ccccc3)c1=O)CCc1c-2cnn1-c1cccc(Cl)c1,107%,90.3%,-84.5% (active),86.5%,-87.9% (active),-58% (active),71.4%,90.9%,86.2%,–
O=C(Nc1ccc(F)cc1)c1ccc(C(=O)Nc2ccc(F)cc2)cc1,105%,102%,87.8%,108%,99.8%,94.2%,90.4%,102%,94.4%,–
COc1nc2c(cc1S(=O)(=O)c1ccccc1)CCc1c-2cnn1-c1ccccc1Cl,92.2%,59%,40.2%,42.2%,62.5%,49.9%,-1.8% (active),60.8%,42.9%,–
CCOC(=O)c1sc(NC(=O)CN2CCC(Cc3ccccc3)CC2)nc1C,133%,106%,80.4%,106%,107%,99.4%,100%,94.1%,84.3%,–
CCOC(=O)c1cc2c(n(C)c1=O)-c1cnn(-c3ccc(OC)cc3)c1CC2,105%,99.8%,77.5%,130%,81.4%,89.8%,87%,89.5%,94.2%,–
Nc1nc2c(s1)CCc1c-2c(Br)n(Cc2ccccc2)c1Br,99.7%,87.7%,72.9%,88.1%,19.4%,81.5%,91.5%,2.66% (active),11%,–
COc1ccc(-c2nc(Nc3ccc(F)cc3)nc(Nc3ccc4c(c3)nc(C)n4Cc3ccccc3)n2)cc1,48.2%,48.4%,29.3%,74.9%,37.1%,83.2%,72.7%,-6.22% (active),-9.61% (active),–
COC(=O)[C@H]1CCCN1C(=O)[C@H]1CCCN1C(=O)[C@@H](Cc1c[nH]c2ccccc12)NC(=S)Nc1cc(C(F)(F)F)cc(C(F)(F)F)c1,93.2%,43.2%,41.1%,78.4%,44.3%,28.5%,56%,36%,21.2%,–
COc1ccc(-c2cc(=O)oc3c4c(ccc23)OCN(Cc2ccc(F)cc2)C4)cc1,94.2%,58.6%,42.7%,62.4%,64.7%,51.7%,38.9%,52.4%,39.9%,–
Cc1nc2cc(Nc3nc(NCCN)nc(Nc4ccc(F)cc4)n3)ccc2n1Cc1ccccc1,90.5%,85.1%,89.3%,101%,96.8%,94.2%,67.4%,-13.7% (active),-14.4% (active),–
